Records with an inconclusive call do not appear. Unmarked numbers belong to inactive results. Calls of active or inactive are those of the source. Calls follow the shape of the dose curve; as a rule, active = well fitted curve in the direction sought with a large enough effect; inconclusive = small, poorly fitted or top-dose-only effect, or another doubt; inactive = no such curve, though single readings can be large; an effect the other way counts as inactive or inconclusive.
Columns and labels:
[1] = Quantitative highthroughput screen to assess conditional lethalithy of NOMO1 cells grown in Human Plasma-Like Medium with dialyzed fetal bovine serum (HPLM+ds) (AID 1963878); also: nearly all actives have a fitted effect of over 35% in size;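 as to viability: 100% = DMSO wells and 0% = empty wells on each plate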
In short: (§1)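 Each medium arm—HPLM with 10% dialyzed FBS, or RPMI1640 with 5 mM glucose and 10% untreated or dialyzed FBS—was screened against an 11-point, 3-fold compound titration for 48 h at 37 °C, with CellTiter-Glo luminescence as endpoint.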

[2] = Quantitative highthroughput screen to assess conditional lethalithy of SEM cells grown in Human Plasma-Like Medium with dialyzed fetal bovine serum (HPLM+ds) (AID 1963882); also: nearly all actives have a fitted effect of over 35% in size; as to viability: series mostly up to about 46 µM
In short: as §1

[3] = Quantitative highthroughput screen to assess conditional lethalithy of SEM cells grown in RPMI1640 with dialyzed fetal bovine serum (RPMI+ds) (AID 1963884); also: nearly all actives have a fitted effect of over 35% in size;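 as to viability: series mostly up to about 46 µM; 100% = DMSO control wells and 0% = empty wells without cells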
In short: as §1

[4] = Quantitative highthroughput screen to assess conditional lethalithy of SEM cells grown in RPMI1640 with unreated serum (RPMI+s) (AID 1963883); also: nearly all actives have a fitted effect of over 35% in size;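 as to viability: 100% = DMSO wells and 0% = empty wells without cells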
In short: as §1

[5] = Cellular viability qHTS for adrenocortical cancer (ACC) cell line SW-13 (AID 1963989); details: SW-13 ACC cells viability, CellTiter-Glo, 48 h; activity (max response): stronger effect = lower value; also: nearly all actives have a fitted effect of over 65% in size;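 as to activity (max response): cells grown in serum-free medium with ITS supplement; % is scaled to controls: 0 for no effect and ±100 for the full control effect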
In short: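 Compound titrations (up to 46 uM final, in DMSO) were applied to SW-13 cells for 48 h at 37C/5% CO2. Reading used CellTiter-Glo after 20 min at room temperature; fitted curves yielded IC50 and efficacy.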

[6] = Cellular viability qHTS for adrenocortical cancer (ACC) cell line NCI-H295R (AID 1963990); also: nearly all actives have a fitted effect of over 60% in size
In short: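 Readout: CellTiter-Glo luminescence, 20 min RT. Exposure: 48 h, 37C/5% CO2. Cells: NCI-H295R, ITS-DMEM serum-free. Range: up to 46 uM. Analysis: 4PL fit, IC50 plus efficacy.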

[7] = Quantitative highthroughput screen to assess conditional lethalithy of P12 Ichikawa cells grown in Human Plasma-Like Medium with dialyzed fetal bovine serum (HPLM+ds) (AID 1963879); details: Potency: viability; also: nearly all actives have a fitted effect of over 35% in size; as to viability: series mostly up to about 46 µM
In short: as §1

[8] = Quantitative highthroughput screen to assess conditional lethalithy of P12 Ichikawa cells grown in RPMI1640 with dialyzed fetal bovine serum (RPMI+ds) (AID 1963880); details: Potency: P12-Ichikawa viability; also: nearly all actives have a fitted effect of over 35% in size;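 as to viability: 100% = DMSO wells and 0% = empty wells on each plate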
In short: as §1

[9] = Quantitative highthroughput screen to assess conditional lethalithy of P12 Ichikawa cells grown in RPMI1640 with untreated serum (RPMI+s) (AID 1963881); details: Potency: viability; also: nearly all actives have a fitted effect of over 35% in size;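 as to viability: series mostly up to about 46 µM; 100% = DMSO wells and 0% = empty wells without cells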
In short: as §1
Potency is read from the fitted curve at half-maximal effect.

## Nc1nc(F)nc2c1ncn2[C@@H]1O[C@H](COP(=O)(O)O)[C@@H](O)[C@H]1O
[1]
  Potency: 9.35 µM (active)
[2]
  Potency: 1.48 µM (active)
[3]
  Potency: 1.87 µM (active)

## CC(N[C@H]1CCCC[C@H]1NC(=O)c1ccc(Cl)cc1)c1cccc2ccccc12 (some centres not stated)
[1]
  Potency: 5.26 µM (active)
[2]
  Potency: inactive
[4]
  Potency: inactive
[3]
  Potency: inactive
[5]
  Potency: 25.1 µM (active)
[6]
  Potency: 7.08 µM (active)

## CC(C)NC[C@@H](C(=O)N1CCN(c2ncnc3c2[C@H](C)C[C@H]3O)CC1)c1ccc(Cl)cc1
[1]
  Potency: 14.8 µM (active)
[4]
  Potency: 0.296 µM (active)
[3]
  Potency: 0.296 µM (active)

## CO[C@H]1C[C@@H]2CC[C@@H](C)[C@@](O)(O2)C(=O)C(=O)N2CCCC[C@@H]2C(=O)O[C@H]([C@H](C)C[C@@H]2CC[C@H](OC(=O)C(C)(CO)CO)[C@H](OC)C2)CC(=O)[C@H](C)C=C(C)[C@@H](O)[C@@H](OC)C(=O)[C@H](C)C[C@H](C)C=CC=CC=C1C
[7]
  Potency: 6.62 µM (active)

## CON=C(C(=O)N[C@@H]1C(=O)N2C(C(=O)O)=C(CSC(=O)c3ccco3)CS[C@H]12)c1csc(N)n1
[7]
  Potency: inactive
[8]
  Potency: inactive
[9]
  Potency: inactive
[2]
  Potency: inactive
[4]
  Potency: inactive
[3]
  Potency: inactive

## CCOc1ccccc1N=Nc1c(C)[nH]n(-c2nc(-c3ccccc3)cs2)c1=O
[7]
  Potency: 16.6 µM (active)
[8]
  Potency: inactive
[9]
  Potency: inactive
[2]
  Potency: 5.26 µM (active)
[4]
  Potency: 6.62 µM (active)
[3]
  Potency: 7.43 µM (active)
[5]
  activity (max response): -16.4%
[6]
  Potency: inactive

## CCOC(=O)N[C@@H]1CC[C@@H]2[C@@H](C1)C[C@H]1C(=O)O[C@H](C)[C@H]1[C@@H]2C=Cc1ccc(-c2cccc(F)c2)cn1
[7]
  Potency: inactive

## COc1cc(O)c2c(c1)C(=O)c1cc(C)cc(O)c1C2=O
[1]
  Potency: 9.11 µM (active)
[2]
  Potency: 6.45 µM (active)
[4]
  Potency: 4.07 µM (active)
[3]
  Potency: 5.12 µM (active)

## O=C(Cc1cccc(OC(F)(F)F)c1)Nc1ccc(CCCCc2nnc(NC(=O)Cc3ccccn3)s2)nn1
[1]
  Potency: inactive
[7]
  Potency: inactive
[2]
  Potency: 0.0524 µM (active)
[5]
  activity (max response): 11.1%
[6]
  Potency: inactive

## CCCCCCCCOc1ccccc1C(=O)Nc1ccc(C(=O)OCC[N+](C)(CC)CC)cc1
[7]
  Potency: inactive

## CON=C(C(=O)N[C@@H]1C(=O)N2C(C(=O)OCOC(=O)C(C)(C)C)=C(C=Cc3scnc3C)CS[C@H]12)c1csc(N)n1
[8]
  Potency: 16.6 µM (active)
[9]
  Potency: 14.8 µM (active)
[2]
  Potency: inactive
[4]
  Potency: 9.35 µM (active)

## O=c1[nH]c(=O)n([C@H]2C[C@@H](O)[C@@H](CO)O2)cc1C(F)(F)F
[7]
  Potency: 1.18 µM (active)
[9]
  Potency: 3.72 µM (active)
[4]
  Potency: 9.35 µM (active)
[3]
  Potency: 1.87 µM (active)

## FC(F)(F)c1ccc(C=Cc2nc(COc3ccc(CCCCn4ccnn4)cc3)co2)cc1
[7]
  Potency: 0.935 µM (active)
[2]
  Potency: inactive
[3]
  Potency: 0.0093 µM (active)

## CC=C(C)C(=O)O[C@H]1C(C)=C[C@]23C(=O)[C@@H](C=C(CO)[C@@H](O)[C@]12O)[C@H]1[C@@H](C[C@H]3C)C1(C)C
[7]
  Potency: inactive
[9]
  Potency: 0.0066 µM (active)

## COc1cc(CNC(=O)CCCCC=CC(C)C)ccc1O
[7]
  Potency: 0.332 µM (active)
[8]
  Potency: 0.418 µM (active)
[9]
  Potency: 0.833 µM (active)
[4]
  Potency: 0.526 µM (active)

## Cc1c[nH]c(C=C2C(=O)Nc3ccccc32)c1CCC(=O)O
[7]
  Potency: 2.64 µM (active)
[2]
  Potency: 0.833 µM (active)

## CC(C)OC(=O)[C@H](C)N[P@](=O)(OC[C@H]1O[C@@H](n2ccc(=O)[nH]c2=O)[C@](C)(F)[C@H]1O)Oc1ccccc1
[7]
  Potency: 1.32 µM (active)
[8]
  Potency: 4.69 µM (active)
[2]
  Potency: 4.69 µM (active)
[4]
  Potency: 6.62 µM (active)
[3]
  Potency: 8.33 µM (active)

## CC[C@@]1([C@@H]2O[C@@H]([C@H]3O[C@@](O)(CO)[C@H](C)C[C@H]3C)C[C@H]2C)CC[C@H]([C@]2(C)CC[C@]3(C[C@H](O)[C@@H](C)[C@@H]([C@@H](C)[C@@H](OC)[C@H](C)C(=O)O)O3)O2)O1
[8]
  Potency: 2.29 µM (active)
[9]
  Potency: 1.44 µM (active)
[2]
  Potency: 0.512 µM (active)
[4]
  Potency: 0.457 µM (active)
[3]
  Potency: 1.15 µM (active)
[6]
  Potency: 0.715 µM (active)

## O=C(O)C=Cc1ccc(O)c(O)c1
[7]
  Potency: 26.4 µM (active)
[8]
  Potency: 26.4 µM (active)
[4]
  Potency: 13.2 µM (active)
[3]
  Potency: 14.8 µM (active)

## CC(=O)ON=C1C(c2c(O)[nH]c3cc(Br)ccc23)=Nc2ccccc21
[7]
  Potency: 20.9 µM (active)
[2]
  Potency: 1.18 µM (active)
[3]
  Potency: 0.935 µM (active)

## CCCCCN=C(N)NN=Cc1c[nH]c2ccc(OC)cc12
[8]
  Potency: 14.8 µM (active)
[9]
  Potency: 13.2 µM (active)

## COc1nccc(-c2c(-c3ccc(F)cc3)ncn2C2CCC(O)CC2)n1 (configuration not stated)
[7]
  Potency: inactive
[9]
  Potency: inactive
[4]
  Potency: 5.26 µM (active)
[5]
  activity (max response): -14%
[6]
  Potency: inactive

## O=C(O)CCC1CCC(c2cc(F)ccc2F)(S(=O)(=O)c2ccc(Cl)cc2)CC1 (configuration not stated)
[7]
  Potency: 8.33 µM (active)
[8]
  Potency: 14.8 µM (active)
[9]
  Potency: 9.35 µM (active)
[2]
  Potency: inactive
[3]
  Potency: inactive
[5]
  activity (max response): -1.6%
[6]
  Potency: inactive

## COc1ccc(Cc2nccc3cc(OC)c(OC)cc23)cc1OC
[7]
  Potency: inactive
[9]
  Potency: inactive
[2]
  Potency: inactive

## O=c1[nH]c(=O)n([C@H]2C[C@@H](O)[C@@H](CO)O2)cc1F
[7]
  Potency: 0.0833 µM (active)
[8]
  Potency: 0.0743 µM (active)
[4]
  Potency: 2.35 µM (active)

## COc1cc2c(cc1O)CCC1C2CC[C@@]2(C)C1CC[C@@H]2O (some centres not stated)
[7]
  Potency: 1.87 µM (active)
[9]
  Potency: 2.64 µM (active)
